We go through 34 compounds from PubChem BioAssay AID540360 (National Center for Advancing Translational Sciences (NCATS), 2011).

The structures appear in SMILES notation. Records with an inconclusive call do not appear. Activity calls are given as the source filed them. The call rests on the fitted dose curve; in most records, active means well fitted inhibition curve with a large enough effect; inconclusive means small, poorly fitted or top-dose-only effect; inactive means no such curve, though single readings can be large or run the other way.

This test deals with 6-phosphofructokinase (Trypanosoma brucei). The test can be described thus: Confirmatory Assay to Find Inhibitors of T. brucei phosphofructokinase: probe SAR. The settings on record: recombinant T. brucei PFK, ADP-Glo luminescence; series mostly up to 57.5 µM; activity change, negative = inhibition: at the top concentration. The text has this: NIH Molecular Libraries Probe Production Network [MLPCN] NIH Chemical Genomics Center [NCGC] Grant: 1 R03 MH092153-01 PI Name: Malcolm Walkinshaw, University of Edinburgh NCGC Assay Overview: Various species of the protozoan family Trypanosomatidae are responsible for a range of serious human diseases in tropical and subtropical areas of the world. […] Many of the disorders caused by trypanosomatids are fatal if left untreated, but most currently used drugs are inefficient and toxic. […] Oxidative metabolism involving the mitochondrial tricarboxylic acid cycle and oxidative phosphorylation are repressed in these parasites, and recent RNA interference (RNAi) experiments have shown that even partial depletion of certain individual glycolytic enzymes can lead to the death of cultured parasites. One such glycolytic enzyme, phosphofructokinase (PFK), catalyzes the formation of fructose-1,6-bisphosphate (F1,6BP) and ADP from fructose-6-phosphate (F6P) and ATP, and in many metabolic circumstances makes an important contribution to the control of flux through the glycolytic pathway. As a specific glycolytic target, PFK is particularly attractive as it catalyzes the first irreversible step in glycolysis, and structural and kinetic studies have shown very substantial and essential differences from corresponding host enzymes, allowing for the discovery of parasite-selective inhibitors. The goal of this screen is to find small-molecule inhibitors of T. brucei PFK using a biochemical assay that measures PFK activity as a function of ADP production. A luminescence-based assay for T. brucei PFK activity has been developed which uses luciferase to detect production of ADP. Traditional luciferase-based nucleotide detection reagents rely on ATP production as a direct substrate for the luciferase reaction; however, PFK catalyzes the transfer of a phosphate from ATP to F6P, resulting in the net depletion of ATP. To directly measure the ADP product of the PFK reaction, we used the ADP-Glo detection kit (Promega), which utilizes two separate reactions to 1) deplete all remaining uncatalyzed ATP and 2) convert all remaining ADP to ATP, which is then detected through a traditional luciferase-coupled reaction. Compounds were screened as a concentration-titration series that ranged from 57 uM to 0.3 nM.
NCGC Assay Protocol Summary: NCGC Assay Protocol Summary: Substrate buffer was dispensed into white, solid 1536-well plates at 3uL/well in 0.1M triethanolamine (TEA) buffer, pH 8.0, containing final concentrations of 5 mM MgCl2, 0.01% Tween20, 0.5 mM fructose-6-phosphate (F6P) and 0.1mM ATP. Then, 23 nL of compounds or DMSO were delivered to each well using a pin tool. One uL T. brucei PFK (0.1M TEA, 0.01% Tween20, 0.1% bovine serum albumin (BSA) and 1.25nM PFK, final concentrations) was then dispensed, and plates were incubated at room temperature for 45 min. The luminescent detection reagent, ADP-Glo (Promega), was then added in two steps: the first reagent, ADP-Glo (which converts remaining uncatalyzed ATP), was added at 2.5uL/well and incubated for ten minutes at room temperature, and the second component, Kinase Detection reagent (which converts ADP to ATP as a substrate for luciferase-based luminescence), was added immediately after at 5uL/well, followed by one final ten minute room temperature incubation. The plates were measured on a ViewLux plate reader for luminescent signal using a clear filter with a one second exposure. The %Activity was determined from the corrected luminescence values. As no specific T. brucei PFK inhibitors have been identified in the literature, 1x (1.25nM) and 0x PFK enzyme controls (untreated) were included to normalize %Activity of identified inhibitors; 0x enzyme values corresponded to 100%Activity (full inhibition), while 1x PFK enzyme values were used to normalize 0%Activity (no inhibition). Concentration-response curves were fitted to the signals arising from the resulting luminescence. […]
On to `CN(C)c1cccc(NS(=O)(=O)c2ccc(NC(=O)Cc3ccc(Cl)c(Cl)c3)cc2)c1`, for which the Potency is 5.8 µM (active).

On to `Cc1cc(NS(=O)(=O)c2ccc(NC(=O)Cc3ccc(Cl)c(Cl)c3)cc2)n(C)n1`, for which the Potency is 1.46 µM (active).

Take `Cc1cc(NS(=O)(=O)c2ccc(NC(=O)Cc3ccc(Cl)cc3Cl)cc2)no1`: the Potency is 4.61 µM (active).

Regarding `Cc1cc(NS(=O)(=O)c2ccc(NC(=O)Cc3ccc(Cl)cc3)cc2)no1`, the Potency is 1.83 µM (active).

For the compound `O=C(Cc1ccc(Cl)c(Cl)c1)Nc1ccc(S(=O)(=O)Nc2ccn[nH]2)cc1`, the Potency was 0.517 µM (active).

Take `Cc1cc(NS(=O)(=O)c2ccc(NC(=O)Cc3ccc(C)c(C)c3)cc2)no1`: the Potency was 18.3 µM (active).

Turning to `Cc1cc(NS(=O)(=O)Cc2ccc(NC(=O)Cc3ccc(Cl)c(Cl)c3)cc2)no1`, the Potency was 2.59 µM (active).

Consider `Cc1cc(N[S+](=O)([O-])c2ccc(NC(=O)Cc3ccc(Cl)nc3)cc2)no1`, for which the Potency is 20.6 µM (active).

In the case of `Cc1cc(N(C)S(=O)(=O)c2ccc(NC(=O)Cc3ccc(Cl)c(Cl)c3)cc2)no1`, the Potency is 2.91 µM (active).

With `Cc1cc(NS(=O)(=O)c2ccc(NC(=O)Cc3ccc(Cl)c(Cl)c3)cc2)no1`, the Potency is 0.41 µM (active).

`Cc1cc(NS(=O)(=O)c2ccc(NC(=O)Cc3cccc(Cl)c3)cc2)no1`: the Potency is 7.3 µM (active).

As to `Cc1cc(NS(=O)(=O)c2ccc(NC(=O)Cc3ccc(Cl)c(F)c3)cc2)no1`, the Potency is 0.58 µM (active).

In the case of `Cc1cc(NC(=O)c2ccc(NC(=O)Cc3ccc(Cl)c(Cl)c3)cc2)no1`, the “activity change, negative = inhibition” value was -9.38% (inactive).

For the compound `COc1ccc(CC(=O)Nc2ccc(S(=O)(=O)Nc3cc(C)on3)cc2)cc1C`, the “activity change, negative = inhibition” value was -23.2% (inactive).

As for `O=C(Cc1ccc(Cl)c(Cl)c1)Nc1ccc(S(=O)(=O)Nc2cccc(C(=O)O)c2)cc1`, the Potency was 0.259 µM (active).

As to `COc1ccc(CC(=O)Nc2ccc(S(=O)(=O)Nc3cc(C)on3)cc2)cc1OC`, the “activity change, negative = inhibition” value was 3.92% (inactive).

In the case of `Cc1cc(NS(=O)(=O)c2ccc(NC(=O)Cc3ccc(C)c(F)c3)cc2)no1`, the Potency is 5.8 µM (active).

For the compound `Cc1cc(NS(=O)(=O)c2cccc(NC(=O)Cc3ccc(Cl)c(Cl)c3)c2)no1`, the Potency was 16.3 µM (active).

As to `O=C(Cc1ccc(Cl)c(Cl)c1)Nc1ccc(S(=O)(=O)Nc2ccccc2)cc1`, the Potency is 16.3 µM (active).

Regarding `O=C(Cc1ccc(Cl)c(Cl)c1)Nc1ccc(S(=O)(=O)Nc2cccc(O)c2)cc1`, the Potency is 1.46 µM (active).

For the compound `O=C(Cc1ccc(Cl)c(Cl)c1)Nc1ccc(S(=O)(=O)Nc2cncnc2)cc1`, the Potency was 0.819 µM (active).

For the compound `Cc1cc(NS(=O)(=O)c2ccc(NC(=O)Cc3ccc(Cl)c(C(F)(F)F)c3)cc2)no1`, the Potency is 0.461 µM (active).

For the compound `Cc1cc(NS(=O)(=O)c2ccc(C(=O)NCc3ccc(Cl)c(Cl)c3)cc2)no1`, the Potency is 2.91 µM (active).

`Cc1cc(NC(=O)c2csc(NC(=O)Cc3ccc(Cl)c(Cl)c3)n2)no1`: the “activity change, negative = inhibition” value is -33.7% (inactive).

On to `Cc1cc(NS(=O)(=O)c2ccc(NC(=O)Cc3ccc(Cl)c(Cl)c3)cc2)on1`, for which the Potency is 0.206 µM (active).

With `Cc1cc(NS(=O)(=O)c2ccc(NC(=O)CCc3ccc(Cl)c(Cl)c3)cc2)no1`, the Potency is 5.17 µM (active).

For `Cc1cc(NS(=O)(=O)c2ccc(NCCc3ccc(Cl)c(Cl)c3)cc2)no1`, the Potency is 4.61 µM (active).

As for `Cc1cc(NS(=O)(=O)c2ccc(NC(=O)Cc3ccc4ccccc4c3)cc2)no1`, the Potency is 6.51 µM (active).

Turning to `O=C(Cc1ccc(Cl)c(Cl)c1)Nc1ccc(S(=O)(=O)O)cc1`, the Potency was 0.651 µM (active).

Consider `Cc1cc(N[S+](=O)([O-])c2ccc3cc(NC(=O)Cc4ccc(Cl)c(Cl)c4)ccc3c2)no1`, for which the Potency was 5.8 µM (active).

As for `Cc1cc(NS(=O)(=O)c2ccc(N(C)C(=O)Cc3ccc(Cl)c(Cl)c3)cc2)no1`, the Potency is 1.63 µM (active).

Take `O=C(Cc1ccc(Cl)c(Cl)c1)Nc1ccc(S(=O)(=O)Nc2ccc(C(=O)O)cc2)cc1`: the Potency was 0.163 µM (active).

Consider `CCOC(=O)c1cccc(NS(=O)(=O)c2ccc(NC(=O)Cc3ccc(Cl)c(Cl)c3)cc2)c1`, for which the “activity change, negative = inhibition” value was -12.9% (inactive).

In the case of `O=C(Cc1ccc(Cl)c(Cl)c1)Nc1ccc(S(=O)(=O)Nc2ccon2)cc1`, the Potency is 0.366 µM (active).
